# Bioassay records deposited in PubChem by The Scripps Research Institute Molecular Screening Center.
# This is a sample that favours compounds with a hit; in the whole collection about 1.2% have one here.
# S1P2 agonist: S1P2 (human) receptor agonism | activation, % at 4.5 µM | 97,000 compounds, 0.46% hits | S1P2-expressing cell line, agonist reporter read-out | O95136 | AID 729; in the data active = activation above about 16%;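 note: 0% = vehicle low control and 100% = maximal reference agonist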
# GALR2 agonist: GALR2 (human) receptor agonism; GALR2-expressing cells, agonist activation read-out; activation, % (no concentration beside the values); 140,000 compounds, 0.48% hits; in the data active = activation above about 5%, passing the limit was not always enough;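 note: 0% = vehicle buffer wells and 100% = reference agonist at full effect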
# Target sequence (O43603 whole entry, looked up): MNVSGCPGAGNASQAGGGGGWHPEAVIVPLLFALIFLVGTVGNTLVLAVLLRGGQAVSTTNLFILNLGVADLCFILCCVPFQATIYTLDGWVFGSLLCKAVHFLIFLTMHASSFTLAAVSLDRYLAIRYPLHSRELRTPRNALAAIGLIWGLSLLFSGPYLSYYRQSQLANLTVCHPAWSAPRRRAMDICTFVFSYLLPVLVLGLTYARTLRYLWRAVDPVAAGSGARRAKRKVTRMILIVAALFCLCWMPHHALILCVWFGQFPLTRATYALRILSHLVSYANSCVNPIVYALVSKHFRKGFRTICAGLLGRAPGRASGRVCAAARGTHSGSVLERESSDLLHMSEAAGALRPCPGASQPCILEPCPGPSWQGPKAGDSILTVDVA
# S1P2 antag: S1P2 (human) receptor antagonism | 97,000 compounds, 0.21% hits | inhibition, % at 5 µM | AID 736 | cell-based S1P2 antagonist assay, inhibition at 5 uM | O95136; in the data active = inhibition above about 45%;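 note: CRE beta-lactamase reporter cells expressing human S1P2 stimulated with S1P; 0% = agonist at EC80 alone and 100% = agonist plus reference antagonist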
# GALR2 antag: GALR2 (human) receptor antagonism. O43603. AID 828. 140,000 compounds, 0.39% hits. GALR2-expressing cells, antagonist mode. inhibition, % at 4 µM; in the data active = inhibition above about 27%;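 note: cells stimulated with galanin 1-16 at roughly its EC80; 0% = agonist challenge control and 100% = basal control without agonist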
# * = called active by the depositor; x = no result given.
SMILES,S1P2 agonist,GALR2 agonist,S1P2 antag,GALR2 antag
Cc1ccc2cc(CNC(C)C)c(=O)[nH]c2c1,-6,-1,14,-9
COc1cccc(-c2nnc(-c3ccc(C(F)(F)F)cc3)o2)c1OC,-1,-2,12,-3
NC(=O)c1ccc(NC(=O)C2CCCO2)cc1 (configuration not stated),219*,-3,6,-2
CNc1nc(Nc2ccc(Br)cc2)nc(N)c1[N+](=O)[O-],x,5.3*,x,7
O=C(Nc1nc(-c2cccs2)c(-c2cccs2)s1)C1CCCC1,x,-2,x,12
COc1cc(-c2nnc3n2N=C(c2ccccc2)CS3)cc(OC)c1OC,34*,1,-26,-7
CCOC(=O)c1cc(-c2ccc3c(c2)OCCO3)nc2c1c(C)nn2CCC#N,-5,7.1*,-35,-1
O=C(Nc1ccccc1)c1sc2cc(C(F)(F)F)cnc2c1-c1cccs1,-6,-1,46*,3
CCOC(=O)c1[nH]c2ccc(F)cc2c1NC(=O)c1cc(OC)c(OC)c(OC)c1,18*,-1,-33,6
COc1cccc(-n2nnnc2SCC(=O)Nc2ccc(C(C)=O)cc2)c1,-2,0,-8,20
Cn1nnnc1SCC(=O)NC(=O)Cc1ccccc1,-2,-1,13,-8
COCCCn1c(=N)c(C(=O)NCc2ccc3c(c2)OCO3)cc2c(=O)n3ccccc3nc21,1,0,-26,7
COc1ccc(/C=N/NC(=O)c2nc(-c3ccccc3)cc(-c3ccccc3)n2)cc1,-17,-4,54*,-7
CCN1C(=O)N(C)C(N(O)C(=O)NC)C1(C)C (configuration not stated),-8,-3,9,5
O=C(Nc1cccc(O)c1)c1cnn2cccnc12,-1,-2,4,5
CCCc1nn(-c2cc(Cl)ccc2OC)c2c1C(=O)CCC2,59*,1,-23,-5
CC(=O)N1CCC(O)(c2cccc(C(F)(F)F)c2)CC1,-3,-2,6,8
COc1ccc(NC(=O)COC(=O)c2cc(OC)c(OC)cc2NC(=O)c2ccco2)cc1OC,18*,0,-20,0
O=C(C1CCCN(S(=O)(=O)c2ccccc2)C1)N1CCCc2ccccc21 (configuration not stated),-9,-2,-11,-2
COc1cc(/C=C/C(=O)Nc2nc3ccc(S(=O)(=O)N(C)C)cc3s2)cc(OC)c1OC,x,2,x,11
CCOC(=O)Cc1nc2ccccc2[nH]1,-5,5.4*,-11,5
CCCCOc1ccccc1NC(=O)Cn1c(-c2nonc2N)nc2ccccc21,x,7.8*,x,18
CCCCCn1c(N)c(C#N)c2nc3ccccc3nc21,13,7.9*,-12,-9
CC(=O)Nc1ccc(NC(=O)/C(Cl)=C/c2ccccc2)cc1,35*,0,6,2
O=C(Nc1ccncc1)Nc1ccccn1,-4,-1,13,-8
SMILES,S1P2 agonist,GALR2 agonist,S1P2 antag,GALR2 antag
Clc1ncnc2c1oc1ccccc12,-3,-2,7,19
COc1ccc(NC(=O)CNS(=O)(=O)c2cccc3nonc23)c(OC)c1,x,-1,x,8
CSCCC(Nc1ncnc2ccc(Br)cc12)C(=O)O (configuration not stated),-5,-3,-13,4
Cc1ccc(CSc2nnc(-c3ccco3)n2N)cc1,26*,-3,6,-5
O=C(NC1CCCCCC1)C1CCC(CNS(=O)(=O)c2ccc(Br)s2)CC1 (configuration not stated),x,5.3*,x,-7
CCn1c(C)cc(/C=C2/NC(=O)N(CC(=O)Nc3cccc(C)c3)C2=O)c1C,x,8.0*,x,-10
Cc1ccc(N=c2oc3cc(O)ccc3cc2C(N)=O)cc1,17*,42*,-2,-16
Cc1ccccc1-n1c(=O)c(C#N)cc2c(=O)n3ccccc3nc21,63*,74*,-104,-56
O=c1c2c(-c3ccccc3)csc2ncn1/N=C/c1c2ccccc2cc2ccccc12,18*,-1,15,-11
CCCS(=O)(=O)c1nnnn1-c1cccc(OC)c1,x,-1,x,84*
Cn1cnc([N+](=O)[O-])c1NC(C)(C)C,-3,0,-6,3
O=C(CCn1cnc2ccccc2c1=O)Nc1ccc(Cl)c(Cl)c1,-7,-2,-100,1
CCOC(=O)C1=C(C)Nc2sc(C(=O)c3ccc(C)cc3)c(N)c2C1c1ccc(C(=O)OC)cc1 (configuration not stated),x,5.5*,x,1
CC(C)n1c(=N)c(C(=O)NCCc2ccccc2)cc2c(=O)n3ccccc3nc21,94*,18*,-68,-22
COc1cc(CNCCc2ccc(S(N)(=O)=O)cc2)ccc1OCc1ccc(Cl)cc1,-8,-1,27,-10
